# This is part of a sample that, as a whole, favours compounds with a hit. Of some 83,000 tested, about 20% had one in any assay.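 Single-dose data. Exposure time 48 hours. Values below 10 considered active.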 Unmarked numbers belong to inactive results. Calls of active or inactive are those of the source.
# Key:
# Experiment in all cases: NCI-60 one-dose screen, 48 h (100 = growth as untreated, 0 = no growth, -100 = all killed)
# Conditions in all cases: 10 µM unless noted
# NCI-H23 lung = system: NCI-H23 lung
# NCI-H226 lung = system: NCI-H226 lung
# NCI-H322M lung = system: NCI-H322M lung
# HOP-62 NSCLC = system: HOP-62 NSCLC
# NCI-H460 lung = system: NCI-H460 lung
# NCI-H522 lung = system: NCI-H522 lung
# A549/ATCC NSCLC = system: A549/ATCC NSCLC
# 786-0 renal = system: 786-0 renal
# DU-145 prostate = system: DU-145 prostate
# MALME-3M melanoma = system: MALME-3M melanoma
# MDA-MB-231 breast = system: MDA-MB-231 breast
# RXF 393 renal = system: RXF 393 renal
# SF-268 CNS = system: SF-268 CNS
# SF-295 CNS = system: SF-295 CNS
# SF-539 CNS = system: SF-539 CNS
# UACC-257 melanoma = system: UACC-257 melanoma
# M14 melanoma = system: M14 melanoma
# K-562 leukemia = system: K-562 leukemia
# COLO 205 colon = system: COLO 205 colon
SMILES,growth (NCI-H23 lung),growth (NCI-H226 lung),growth (NCI-H322M lung),growth (HOP-62 NSCLC),growth (NCI-H460 lung),growth (NCI-H522 lung),growth (A549/ATCC NSCLC),growth (786-0 renal),growth (DU-145 prostate),growth (MALME-3M melanoma),growth (MDA-MB-231 breast),growth (RXF 393 renal),growth (SF-268 CNS),growth (SF-295 CNS),growth (SF-539 CNS),growth (UACC-257 melanoma),growth (M14 melanoma),growth (K-562 leukemia),growth (COLO 205 colon)
O=C(CC(=O)C(F)(F)C(F)(F)C(F)(F)F)c1cc2ccccc2o1,101%,99.8%,106%,97.5%,110%,108%,96.1%,98.4%,114%,102%,100%,116%,111%,99.2%,94.1%,100%,106%,–,–
O=C(Nc1cccc(C2=NCCN2)c1)c1ccc(N=Nc2ccc(C(=O)Nc3cccc(C4=NCCN4)c3)cc2)cc1,44.3%,81.5%,64.7%,42.3%,41.9%,36.2%,33.9%,69.2%,59.1%,29.7%,73.1%,105%,54.2%,82.4%,74%,55.4%,64.9%,51.8%,–
CC(C)(C)OC(=O)N1CCCN(CCNc2nccc(-c3c(-c4cccc(O)c4)nc4sccn34)n2)S1(=O)=O,94.1%,91.1%,92.6%,115%,91.4%,92.4%,101%,87.3%,85%,17.9%,84.3%,78.5%,110%,112%,104%,62.3%,16.7%,–,–
CCN1CCN(Cc2ccc(NC(=O)Nc3ccc(-n4ccc5c(NC(=O)c6ccccc6)nccc54)cc3)cc2C(F)(F)F)CC1,-51.5% (active),71.1%,80.8%,-78.4% (active),-44.3% (active),-87.2% (active),-62.8% (active),-84.6% (active),-58.6% (active),-48% (active),-39.3% (active),-86.8% (active),41.7%,-18.9% (active),-48.4% (active),-69.6% (active),-65.1% (active),-39.2% (active),–
CCOC(=O)Nc1ccc2nc(Sc3ccc(Cl)cc3)sc2c1,54.2%,58.8%,44.6%,35.1%,25%,28.3%,42.5%,49.5%,35.8%,42%,43.4%,36.8%,54.4%,29.1%,5.63% (active),57.3%,30%,21%,–
CCCCCCCCCCCCCCCCCC(=O)[O][Sn]([CH2]CCC)([CH2]CCC)[CH2]CCC,-81.7% (active),-74.6% (active),-91.4% (active),-89.5% (active),-88.9% (active),-54.3% (active),-84.1% (active),-100% (active),-100% (active),-85.9% (active),-57.8% (active),-98% (active),-92.8% (active),-85.3% (active),-81.6% (active),-86.1% (active),-91.1% (active),-42.8% (active),–
CC(=O)Cc1ccccn1,104%,98%,110%,108%,105%,92.5%,104%,101%,107%,106%,105%,119%,98.7%,84.1%,99.7%,103%,102%,100%,–
O=C(Nc1cccc(-n2ccc3c(NC(=O)c4ccccc4)nccc32)c1)c1ccc(N2CCOCC2)c(C(F)(F)F)c1,28.1%,33.5%,27%,7.08% (active),9.44% (active),-22.8% (active),8.39% (active),-12.3% (active),18.7%,53.4%,20.8%,-59.8% (active),24.2%,-15.4% (active),11.9%,58%,38.6%,5.25% (active),–
c1ccc2c(N=NSc3ncnc4nc[nH]c34)c3ccccc3nc2c1,-8.68% (active),-23% (active),8.38% (active),-49.9% (active),2.58% (active),-74.9% (active),-24.4% (active),-5.12% (active),8.43% (active),-17.9% (active),5.25% (active),-20.8% (active),3.15% (active),20.1%,5.02% (active),-13.9% (active),-25.4% (active),–,-95.3% (active)
ClC1(Cl)C2CCCCCCC21 (centres undefined),107%,103%,109%,108%,107%,84.5%,98.2%,94.9%,121%,107%,122%,117%,112%,101%,117%,106%,98.7%,97.8%,–
O=C1/C(=C/c2cc(F)cc(F)c2)Cc2cc(F)cc(F)c21,101%,91.4%,75.9%,95.1%,103%,83.3%,102%,99.8%,104%,86%,95.1%,93.1%,91.4%,95%,89.8%,113%,82.6%,83.8%,–
COc1ccc(/C=C(\C#N)c2cc(OC)c(OC)c(OC)c2)cc1,1.46% (active),-8.11% (active),42.8%,24.1%,7.57% (active),5.56% (active),20.8%,18.2%,-1.75% (active),69.1%,38.4%,48.7%,27%,14.1%,8.76% (active),65.7%,8.3% (active),–,-69.7% (active)
CCN(CCC#N)c1ccccc1,106%,100%,106%,101%,107%,109%,108%,99.7%,113%,100%,89.9%,122%,115%,102%,96.5%,119%,109%,–,132%
NS(=O)(=O)c1ccc(CCn2c(SCC(=O)N/N=C/c3cccnc3)nc3ccccc3c2=O)cc1,93.3%,83%,101%,83.3%,90.5%,68.5%,97.3%,92.4%,98.9%,81.7%,98.5%,93.4%,89.7%,85.7%,104%,107%,94.7%,61%,–
COc1ccc(-c2cc(C(=O)Nc3ccc(C)cc3)nc3[nH]c(=O)sc23)cc1,75.4%,80.1%,78.5%,84.7%,68.8%,24.3%,50.6%,65.2%,89.6%,73.3%,86.3%,85.8%,88.7%,70.7%,75.6%,51.4%,70.8%,61.9%,–
COc1ccc(NC(=O)Cn2c(=O)sc3c(-c4ccc(Cl)cc4)cc(-c4ccc(Cl)cc4)nc32)cc1,91%,108%,95.1%,97.8%,102%,70%,96.7%,88.7%,96.7%,112%,110%,110%,93.1%,95.8%,98%,115%,94.1%,85.1%,–
CC1(C)CN(CCNc2nccc(-c3c(-c4cccc(O)c4)nc4sccn34)n2)S(=O)(=O)N1,70%,87.5%,54.2%,89.1%,50.6%,65.1%,117%,50.6%,67.9%,5.36% (active),53.8%,57.1%,84%,92.9%,87.2%,46.8%,-1.68% (active),–,32.1%

# From PubChem BioAssay (NCI)
